This is one part of the list. The source made the active and inactive calls.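 Rule for the calls: active = proliferation increase above 40% at any of the four tested concentrations; inactive = the rest.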
test: MIN6 insulinoma cell replication enhancers – MIN6 cells, mouse, confirmation (AID 463095); conditions: MIN6 beta-cell proliferation, ATPlite luminescence, 48 h, cells kept in 0.2% serum, scaled between 0.2% and 10% serum; series mostly up to 50 µM

outcome, inactive:
CCOc1ccccc1NC(=O)Nc1cc(OC)ccc1OC
CCCNC(=O)CCn1nc(-c2ccccc2)c2ccccc2c1=O
COc1ccc(CCn2c(=N)c(C(=O)NCc3ccco3)cc3c(=O)n4cccc(C)c4nc32)cc1
COC(=O)Nc1sc2nc(C)cc(C)c2c1-n1cccc1
CC1(C)C2CC=C(/C=N/NC(=O)C3CC3)C1C2 (stereo not drawn)
Cc1nn(C(C)C(=O)NCCC2=CCCCC2)c(=O)c2nn(-c3ccccc3)c(C)c12 (stereo not drawn)
O=S(=O)(NCCOc1cccc2cccnc12)c1ccc(F)cc1
COc1ccccc1N=Cc1c(O)c2ccccc2oc1=O
O=C(Nc1ccc(F)cc1)C1CCCN(S(=O)(=O)c2ccc(-n3cnnn3)cc2)C1 (stereo not drawn)
N#Cc1cccc(CN2CCC(=O)N([C@H](CO)c3ccccc3)CC2)c1
COc1cccc(CNC(=O)C2CCCN(c3ncnc4c3nc3n4CCCCC3)C2)c1 (stereo not drawn)
O=C(CSc1nc2ccccc2[nH]1)N/N=C/C=C\c1ccccc1[N+](=O)[O-]
COc1cccc(CNC(=O)CCC2CCCN(C(=O)c3ccoc3C)C2)c1 (stereo not drawn)
CC(=O)OC(C(=O)NC1CCCCC1)c1ccccc1 (stereo not drawn)
COc1ccc(CCC(=O)c2ccc(OC)cc2)cc1
Cc1cc(NC(=O)c2ccco2)c(=O)n(Cc2c(F)cccc2Cl)c1
CC/C(=N/Nc1ccccc1)c1cnnc(SC)n1
CC(=O)c1cccc(NC(=O)COc2ccc(S(=O)(=O)N3CCOCC3)cc2)c1

Source: PubChem BioAssay AID463095 (Sanford-Burnham Center for Chemical Genomics, 2010)
